Screen size: about 260,000 compounds; about 890 (0.34%) were called active. A call without a number means that no potency is given here. Inconclusive results (about 1%) are left out. The sample holds actives, similar compounds and a random draw of the others, so the mix is not that of the screen. A number with no mark means an inactive call. Calls come from the whole dose curve; as a rule, active = well fitted activation curve with a large enough effect; inconclusive = small, poorly fitted or top-dose-only effect; inactive = no such curve, though single readings can be large or run the other way.
Potency is the fitted concentration of half-maximal effect.

Sequence of Pyruvate kinase PKM (Homo sapiens) (P14618 whole entry, looked up, canonical isoform): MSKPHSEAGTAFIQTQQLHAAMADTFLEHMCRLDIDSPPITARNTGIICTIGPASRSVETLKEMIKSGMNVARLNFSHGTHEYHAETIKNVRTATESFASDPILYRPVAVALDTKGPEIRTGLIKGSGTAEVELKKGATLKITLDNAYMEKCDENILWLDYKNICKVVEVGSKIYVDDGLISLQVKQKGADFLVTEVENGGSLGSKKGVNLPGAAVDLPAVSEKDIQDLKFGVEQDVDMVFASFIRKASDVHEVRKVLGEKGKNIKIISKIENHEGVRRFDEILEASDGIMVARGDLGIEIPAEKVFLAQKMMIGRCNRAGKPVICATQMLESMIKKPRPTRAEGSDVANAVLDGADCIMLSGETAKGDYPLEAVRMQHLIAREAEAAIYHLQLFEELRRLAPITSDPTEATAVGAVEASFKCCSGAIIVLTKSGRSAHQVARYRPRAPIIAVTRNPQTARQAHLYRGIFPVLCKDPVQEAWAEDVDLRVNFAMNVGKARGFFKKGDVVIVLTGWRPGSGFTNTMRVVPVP

For this assay, the target named is Pyruvate kinase PKM (Homo sapiens) (UniProt P14618). The assay can be described thus: qHTS Assay for Activators of Human Muscle isoform 2 Pyruvate Kinase. Note: nearly all actives have a fitted effect of over 55% in size. To be noted: purified PKM2, Kinase-Glo ATP luminescence; Potency: activation; series mostly up to 57.5 µM. Summed up:
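ATP formation by purified human PK-M2, quantified via coupled luciferase luminescence after 1 h at room temperature with 0.1 mM ADP and 0.5 mM PEP final.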
As to `Cc1nc(SCC(=O)Nc2cc(C)on2)c2c(C)c(C)sc2n1`, the Potency entry is “inactive”.

`O=C(CCCCCn1c(=S)[nH]c2ccsc2c1=O)NC1CCCCC1`: the activation is 13.9% [at 0.46 µM, 0% is enzyme alone, no compound].

As for `O=C(c1cc(C(=O)N2CCN(c3ccc(F)cc3)CC2)cc([N+](=O)[O-])c1)N1CCN(c2ccc(F)cc2)CC1`, the Potency result was “inactive”.

As for `CCOc1cc(/C=N/Nc2cc(C)nc3ccc(C)cc23)ccc1O`, the Potency entry was “inactive”.

For the compound `O=c1cc(Cn2nnc(-c3ccc(Cl)cc3)n2)nc2sccn12`, the Potency was 14.1 µM (active).

Turning to `COC(=O)c1ccc(CN2CCCC(C(=O)Nc3cccc(-n4cnnn4)c3)C2)cc1` (configuration not stated), the Potency result is “inactive”.

Take `Cc1nc(SCC(=O)N2CCc3ccccc3C2)c2c(C)c(C)sc2n1`: the Potency result is “inactive”.

Turning to `O=C(NCc1ccc(Cl)cc1)c1cc2c(nc3sccn32)s1`, the Potency entry was “inactive”.

In the case of `Cc1ccc(NC(=O)CSc2cccc3cccnc23)c(C)c1`, the Potency result was “inactive”.

In the case of `O=C(NCc1cccs1)C1CCN(S(=O)(=O)c2ccc3c(c2)OCCO3)CC1`, the Potency was 3.98 µM (active).

On to `CCc1nnc(NC(=O)c2c(O)c3c([nH]c2=O)CCCC3)s1`, for which the Potency entry was “inactive”.

For the compound `CCCOc1ccc(/C=N/NC(=O)C2CC2)c(OCCC)c1`, the Potency result was “inactive”.

As to `CCN1C(=S)N[C@@H](CCc2ccccc2)[C@H](C(=O)OC)[C@H]1C`, the Potency entry was “inactive”.

`Cc1ccc(NC(=S)Nc2ccc(F)cc2)cc1`: the Potency result is “inactive”.

In the case of `CN1CCCN(S(=O)(=O)c2ccc3c(c2)OCCO3)CC1`, the Potency is 3.55 µM (active).

As to `COc1ccccc1CCNS(=O)(=O)c1cn(C)nc1C`, the Potency result was “inactive”.

As to `CCOc1ccc(NS(=O)(=O)c2ccc(OCC(=O)NCCCOC)cc2)cc1`, the Potency result was “inactive”.

Take `CC(=O)OCCN(CCCn1c(-c2ccncc2)nc2ccccc21)c1nc(-c2ccc(C)cc2)cs1`: the Potency entry is “inactive”.

As to `CCSc1nsc(NC(=O)Nc2ccccc2OC)n1`, the Potency entry was “inactive”.

Take `CC(=O)c1ccc2c(ccc3ccccc32)c1`: the Potency entry was “inactive”.

With `Cc1cc(NC(=O)c2ccco2)c(=O)n(Cc2c(F)cccc2Cl)c1`, the Potency result is “inactive”.

Consider `COc1ccc(C(=O)NCC(=O)N/N=C/c2cccnc2)cc1`, for which the activation is 0.538% [at 0.46 µM, 0% is enzyme alone, no compound].

Take `CN(NS(=O)(=O)c1cccs1)c1ncc(C(F)(F)F)cc1Cl`: the Potency result was “inactive”.

With `CN(C(=O)CSc1nncc2ccccc12)C1CCCCC1`, the Potency result was “inactive”.

As to `CC(=O)Nc1cccc(Nc2nc(-c3cccs3)nc3ccccc23)c1`, the Potency entry is “inactive”.

Take `CC(=O)N1c2ccc(S(=O)(=O)N3CCCC(C(=O)Nc4cccc(F)c4)C3)cc2CC1C` (configuration not stated): the Potency result is “inactive”.

With `CN(C(=O)CC1C(=O)NCCN1Cc1ccc(F)cc1Cl)C1CCCCC1` (configuration not stated), the Potency entry is “inactive”.
